Inconclusive results are not listed. Values without a mark were called inactive. Activity calls are given as the source filed them. Unless noted, calls follow the shape of the full dose curve.
tested on: not listed separately; assay: qHTS assay to identify small molecule agonists or antagonists of the thyroid stimulating hormone receptor (TSHR) signaling pathway - wild type cell line counter screen (AID 1259384); settings: HEK293 wild type, cAMP HTRF counter-screen, active compounds read high; series mostly up to 92.4 µM; cAMP activity change: at the top concentration
Procedure, shortened: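 Wild-type HEK293 cells were plated 18 h at 37 C/5% CO2, pin-dosed with compound plus Ro20-1724 medium, held 30 min at room temperature, then given cAMP-d2 and anti-cAMP-cryptate; fluorescence was read after 1 h. Fifteen concentrations, triplicate.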
% is scaled to controls: 0 for no effect and ±100 for the full control effect.

Structure (SMILES)	cAMP activity change	outcome
O=C(CCCN1CCN(c2ccc(F)cc2)CC1)NC1c2ccccc2CSc2ccccc21 (stereo not drawn)	-3.34% [at 42.5 µM]	
C=CCOC(=O)/C=C\C(=O)OCC=C	-2.44%	
O=C(CS)OCCOC(=O)CS	-5.98%	
CCCCCCCCSCCO	-0.889%	
COCc1c(C(C)C)nc(C(C)C)c(/C=C/[C@@H](O)C[C@@H](O)CC(=O)O)c1-c1ccc(F)cc1		inactive
C(=C\c1ccccc1)/CN1CCN(C(c2ccccc2)c2ccccc2)CC1	-5.05% [at 42.5 µM]	
COCCOC(=O)C1=C(C)NC(C)=C(C(=O)OC/C=C/c2ccccc2)C1c1cccc([N+](=O)[O-])c1 (stereo not drawn)	-1.96% [at 42.5 µM]	
O=C(CCCCCCC(=O)Nc1ccccc1)NO	-6.34% [at 42.5 µM]	
CCOC(=O)N1CCC(n2c(=O)[nH]c3cc(Cl)ccc32)CC1	2.72% [at 42.5 µM]	
CCCCCCCCCCCC(=O)[O][Sn]([CH2]CCC)([CH2]CCC)[O]C(=O)CCCCCCCCCCC	1.53% [at 42.5 µM]	
C[C@]12CCC(=O)C=C1C=C[C@@H]1[C@@H]2CC[C@@]2(C)[C@H]1CC[C@@]21CCC(=O)O1	3.79% [at 42.5 µM]	
N#C/C(=C1/SC[C@@H](c2ccc(Cl)cc2Cl)S1)n1ccnc1	0.764% [at 42.5 µM]	
NC(=O)Nc1ccc(Cl)c(Cl)c1	0.642%	
CC(=O)Oc1ccc(C(=C2CCCCC2)c2ccc(OC(C)=O)cc2)cc1	7.85% [at 42.5 µM]	
O=C(OCCOCCO)c1ccccc1Nc1cccc(C(F)(F)F)c1	1.56% [at 42.5 µM]	
CN(C)CCOC1=Cc2ccccc2Sc2ccc(Cl)cc21	5.77% [at 42.5 µM]	
OC(CCCN1CCCCC1)(c1ccccc1)c1ccccc1	0.205% [at 42.5 µM]	
CCCOc1ccc(S(=O)(=O)N2CCN(CC)CC2)cc1-c1nc2c(CC)n(Cc3ccccn3)nc2c(=O)[nH]1	-0.21%	
CC1CC(=O)NN=C1c1ccc(NCC(C)(C)NCC(O)COc2cc(Cl)ccc2C#N)cc1 (stereo not drawn)	2.76% [at 42.5 µM]	
CCOC(=N)CC(=O)OCC	-0.0928%	
NC(=O)N(O)[C@@H]1C=C[C@H](Oc2cccc(Oc3ccc(F)cc3)c2)C1	3.88%	
CNC(=S)NC	2.76%	
COc1cc2c(N3CCN(C(=O)Nc4ccc(OC(C)C)cc4)CC3)ncnc2cc1OCCCN1CCCCC1	-5.81% [at 42.5 µM]	
CCCC1C(CC)=CC(CC)=CN1c1ccccc1 (stereo not drawn)	-6.58%	
Cc1ccc(S)cc1	-4.61%	
O=C(CCCN1CCC(O)(c2ccc(Br)cc2)CC1)c1ccc(F)cc1	-0.526% [at 42.5 µM]	
CC1(C)C2=CCCC(C)(C)[C@]23CC[C@H]1C3	-3.12%	

target: Thyrotropin receptor (Homo sapiens) (UniProt P16473); assay: qHTS assay to identify small molecule antagonists of the thyroid stimulating hormone receptor (TSHR) signaling pathway (AID 1259385); settings: TSHR-HEK293 cAMP HTRF, TSH-stimulated antagonist mode; series mostly up to 92.4 µM; activity change, negative = inhibition: at the top concentration; also: nearly all actives have a fitted effect of over 20% in size
Procedure, shortened: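 TSHR-HEK293 cells were plated and held 18 h at 37C/5% CO2, then given compound plus Ro20-1724 and stimulated with TSH at 1.5 ng/mL final. After 30 min at room temperature, cAMP was detected with cAMP-d2/anti-cAMP-cryptate (1 h) by fluorescence.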

Chain of Thyrotropin receptor (Homo sapiens) (P16473 whole entry, looked up): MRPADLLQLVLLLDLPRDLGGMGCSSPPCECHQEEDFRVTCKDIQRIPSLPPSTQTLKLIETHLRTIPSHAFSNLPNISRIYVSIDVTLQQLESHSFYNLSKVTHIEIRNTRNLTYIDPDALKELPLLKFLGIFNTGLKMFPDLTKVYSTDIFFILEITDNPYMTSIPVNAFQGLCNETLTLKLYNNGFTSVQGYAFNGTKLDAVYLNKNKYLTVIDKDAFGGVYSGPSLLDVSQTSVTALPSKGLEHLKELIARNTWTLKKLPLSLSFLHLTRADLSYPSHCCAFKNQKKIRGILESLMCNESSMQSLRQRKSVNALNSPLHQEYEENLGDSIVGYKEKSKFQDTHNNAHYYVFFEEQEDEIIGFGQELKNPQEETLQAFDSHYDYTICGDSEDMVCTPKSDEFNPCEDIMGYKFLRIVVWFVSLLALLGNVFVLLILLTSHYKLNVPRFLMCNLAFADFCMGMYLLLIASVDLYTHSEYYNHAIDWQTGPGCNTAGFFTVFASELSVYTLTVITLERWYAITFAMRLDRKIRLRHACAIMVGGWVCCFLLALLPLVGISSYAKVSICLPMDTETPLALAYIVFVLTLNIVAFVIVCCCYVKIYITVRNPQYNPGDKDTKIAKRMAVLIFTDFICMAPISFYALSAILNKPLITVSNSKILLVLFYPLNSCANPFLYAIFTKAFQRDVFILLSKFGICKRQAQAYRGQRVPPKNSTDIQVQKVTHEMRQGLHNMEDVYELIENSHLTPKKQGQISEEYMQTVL

Structure (SMILES)	activity change, negative = inhibition
C=CCOC(=O)/C=C\C(=O)OCC=C	8.42%
O=C(CS)OCCOC(=O)CS	-1.3%
C[C@@H]1C[C@H]2[C@@H]3CCC4=CC(=O)C=C[C@]4(C)[C@@]3(F)[C@@H](O)C[C@]2(C)[C@H]1C(=O)CO	-7.35% [at 42.5 µM]
CCCCCCCCSCCO	4.03%
COCCOC(=O)C1=C(C)NC(C)=C(C(=O)OC/C=C/c2ccccc2)C1c1cccc([N+](=O)[O-])c1 (stereo not drawn)	0.312% [at 42.5 µM]
CCOC(=O)N1CCC(n2c(=O)[nH]c3cc(Cl)ccc32)CC1	-0.075% [at 42.5 µM]
CCCCCCCCCCCC(=O)[O][Sn]([CH2]CCC)([CH2]CCC)[O]C(=O)CCCCCCCCCCC	0.85% [at 42.5 µM]
CC(=O)Oc1ccc(C(=C2CCCCC2)c2ccc(OC(C)=O)cc2)cc1	-3.61% [at 42.5 µM]
O=C(OCCOCCO)c1ccccc1Nc1cccc(C(F)(F)F)c1	-0.457% [at 42.5 µM]
C/C=C/C=C/CCCCCCCO	1.12%
CCCCC/C(=C\c1ccccc1)CO	-4.74%
OC(CCCN1CCCCC1)(c1ccccc1)c1ccccc1	-1.4% [at 42.5 µM]
CC1CC(=O)NN=C1c1ccc(NCC(C)(C)NCC(O)COc2cc(Cl)ccc2C#N)cc1 (stereo not drawn)	1.35% [at 42.5 µM]
CCOC(=N)CC(=O)OCC	4.22%
COc1cc2c(N3CCN(C(=O)Nc4ccc(OC(C)C)cc4)CC3)ncnc2cc1OCCCN1CCCCC1	-7.24% [at 42.5 µM]
CCCC1C(CC)=CC(CC)=CN1c1ccccc1 (stereo not drawn)	-0.695%
CC1(C)C2=CCCC(C)(C)[C@]23CC[C@H]1C3	7.89%

tested on: not listed separately; assay: qHTS assay to identify small molecule agonists of the estrogen receptor alpha (ER-alpha) signaling pathway in the presence of an antagonist - cell viability counter screen (AID 1259386; active = well fitted cell-killing curve with a large enough effect in the repeat runs;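 also: cells exposed to compounds for 22 h at 37 °C before the viability read; nearly all actives have a fitted effect of over 30% in size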; also: potency is read from the fitted curve at half-maximal effect); settings: VM7Luc4E2 viability, CellTiter-Fluor fluorescence, 22 h; series mostly up to 92.4 µM; activity change, negative = cytotoxicity: at the top concentration
Procedure, shortened: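 Fluorescent CellTiter-Fluor viability signal from VM7Luc4E2 cells, with the reagent added during the final hour of a 22hr compound exposure at 37C in the presence of 10.0nM ICI-182,780.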

Structure (SMILES)	activity change, negative = cytotoxicity	Potency
CCCCC(=O)O[C@]1(C(=O)CO)[C@@H](C)C[C@H]2[C@@H]3CCC4=CC(=O)C=C[C@]4(C)[C@@]3(F)[C@@H](O)C[C@@]21C	0.888%	
COc1ccc(C(=O)c2cccc(O)c2)c(OC)c1	0.459%	
O=C(CCCN1CCN(c2ccc(F)cc2)CC1)NC1c2ccccc2CSc2ccccc21 (stereo not drawn)	-3% [at 42.5 µM]	
C=CCOC(=O)/C=C\C(=O)OCC=C	-0.25%	
O=C(CS)OCCOC(=O)CS	-1.35%	
C[C@@H]1C[C@H]2[C@@H]3CCC4=CC(=O)C=C[C@]4(C)[C@@]3(F)[C@@H](O)C[C@]2(C)[C@H]1C(=O)CO	-3.25% [at 42.5 µM]	
Cc1oc(C)c(C(=O)Nc2ccccc2)c1C	-14.8%	
CCCCCCCCSCCO	-5.26%	
COCCOC(=O)C1=C(C)NC(C)=C(C(=O)OC/C=C/c2ccccc2)C1c1cccc([N+](=O)[O-])c1 (stereo not drawn)	-7.33% [at 42.5 µM]	
O=C(CCCCCCC(=O)Nc1ccccc1)NO	0.824% [at 42.5 µM]	
CCOC(=O)N1CCC(n2c(=O)[nH]c3cc(Cl)ccc32)CC1		23.7 µM (active)
Nc1ccc(C(=O)OCCCOC(=O)c2ccc(N)cc2)cc1	0.143%	
CCCCCCCCCCCC(=O)[O][Sn]([CH2]CCC)([CH2]CCC)[O]C(=O)CCCCCCCCCCC	4.07% [at 42.5 µM]	
C[C@]12CCC(=O)C=C1C=C[C@@H]1[C@@H]2CC[C@@]2(C)[C@H]1CC[C@@]21CCC(=O)O1	3.83% [at 42.5 µM]	
N#C/C(=C1/SC[C@@H](c2ccc(Cl)cc2Cl)S1)n1ccnc1	-6.85% [at 42.5 µM]	
NC(=O)Nc1ccc(Cl)c(Cl)c1	1.35%	
CC(=O)Oc1ccc(C(=C2CCCCC2)c2ccc(OC(C)=O)cc2)cc1	3.49% [at 42.5 µM]	
O=C(OCCOCCO)c1ccccc1Nc1cccc(C(F)(F)F)c1	-6.65% [at 42.5 µM]	
CCOC(=O)[C@@H](C)Oc1ccc(Oc2nc3ccc(Cl)cc3o2)cc1	-1.18%	
CN(C)CCOC1=Cc2ccccc2Sc2ccc(Cl)cc21	-1.57% [at 42.5 µM]	
CCCCC/C(=C\c1ccccc1)CO	1.03%	
CCOC(=N)CC(=O)OCC	-6.33%	
O=C(Nc1ccc([N+](=O)[O-])cc1)Nc1ccc([N+](=O)[O-])cc1	3.88% [at 42.5 µM]	
CNC(=S)NC	-5.65%	
Cc1ccc(S)cc1	3.99%	
CCCCCCCC/C=C\CCCCCCCC(=O)OC(CO)CO	-11.2%	
O=C(CCCN1CCC(O)(c2ccc(Br)cc2)CC1)c1ccc(F)cc1	-0.739% [at 42.5 µM]	
CCc1c2c(nc3ccc(OC(=O)N4CCC(N5CCCCC5)CC4)cc13)-c1cc3c(c(=O)n1C2)COC(=O)[C@]3(O)CC	-0.228% [at 42.5 µM]	
CC1(C)C2=CCCC(C)(C)[C@]23CC[C@H]1C3	-2.84%	
